Experiment [1] concerns Human papillomavirus type 1a protein E7 (residues 44-93). The experiment can be described thus: small molecules binding HPV E7 44-93 – biochemical, small-molecule microarray, residues 44-93, 635 nm fluorescence, primary screen (AID 1108).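 Further: E7 fragment applied at 1 µg/mL in TBST for 1 h at 4 C; score combines spot fluorescence with its signal to noise ratio.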 Particulars: fluorescence 635 nm, higher = more signal.
Experiment [2] in a line: hepatitis C replication reporter changes, two-sided – Huh7 cells, luciferase reporter, HCV replication inhibitor project, primary screen (AID 1109).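 Further: huh7 hepatoma cells harbouring a luciferase neomycin HCV replicon reporter; luciferase luminescence as measure of HCV replicon replication; test concentration not given here.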 Particulars: Huh7 HCV replicon luciferase reporter, 48 h; higher = more signal. A general note: A reporter such as luciferase makes a cellular process visible.
In experiment [3] the target is Left-right determination factor 2 (Homo sapiens) (UniProt O00292). As to the kind of experiment: small molecules binding LEFTY2 protein – biochemical, small-molecule microarray, 635 nm fluorescence scan, primary screen (AID 1110). The following applies: higher = more signal.
Left-right determination factor 2 (Homo sapiens), sequence (O00292 whole entry, looked up): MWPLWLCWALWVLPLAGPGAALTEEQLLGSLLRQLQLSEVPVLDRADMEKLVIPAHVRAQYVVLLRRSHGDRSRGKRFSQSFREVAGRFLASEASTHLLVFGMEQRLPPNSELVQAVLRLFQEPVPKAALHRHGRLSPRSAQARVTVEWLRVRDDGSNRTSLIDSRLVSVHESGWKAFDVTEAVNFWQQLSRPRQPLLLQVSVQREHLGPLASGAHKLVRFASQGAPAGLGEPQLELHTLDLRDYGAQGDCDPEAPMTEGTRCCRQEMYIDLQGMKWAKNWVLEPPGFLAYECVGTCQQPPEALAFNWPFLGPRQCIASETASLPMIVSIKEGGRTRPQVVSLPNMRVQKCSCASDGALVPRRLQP
Experiment [4] deals with Calmodulin-1 (Homo sapiens) (UniProt P0DP23). As to the kind of experiment: small molecules binding calmodulin-1 with EGTA – biochemical, small-molecule microarray, Cy5-labelled CALM1, profiling panel (AID 1111).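 Further: labelled calmodulin applied in Tris saline Tween buffer holding calcium plus EGTA and DTT.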 The following applies: Cy5-CALM1 binding fluorescence, higher = more signal.
The target is the same in experiment [5]. As to the kind of experiment: small molecules binding Ca-loaded calmodulin-1 – biochemical, small-molecule microarray, Cy5-labelled CALM1, plus calcium, artefact control for SMM control-protein annotation, profiling panel (AID 1112).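 Further: score merges spot fluorescence with signal to noise from triplicate slides.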 Particulars: Cy5-CALM1 binding fluorescence, higher = more signal.
The nature of experiment [6]: probe aWnt5a binding to arrayed compounds – biochemical, biotinylated probe, 635/667 nm fluorescence, primary screen (AID 1113).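 Further: score merges 667 nm fluorescence intensity with signal-to-noise per printed feature.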 The following applies: small-molecule microarray, higher = more signal.
Experiment [7] in a line: probe aShh binding to arrayed compounds – biochemical, biotinylated probe, 635/667 nm fluorescence, primary screen (AID 1114).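 Further: probe is biotin-labelled aShh protein from a stem cell growth factor screen; measures binding of labelled protein to compounds printed on the slide; score merges feature fluorescence at 667 nm with signal-to-noise.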 The following applies: small-molecule microarray, higher = more signal.
A short description of experiment [8]: probe aNog binding to arrayed compounds – biochemical, biotinylated probe, 635/667 nm fluorescence, primary screen (AID 1115).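 Further: probe is biotinylated aNog protein used at 0.15 µg/mL for 1 h at 4 C; z-score combines 667 nm fluorescence of each spot with its signal to noise.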 The following applies: small-molecule microarray, higher = more signal.
The target in experiment [9] is Torsin-1A-interacting protein 1 (Homo sapiens) (UniProt Q5JTV8). The experiment can be described thus: compound microarray binding of lysate hLAP1 – cell lysate, small-molecule microarray, COS7 lysate, 635/667 nm fluorescence, primary screen (AID 1116). Particulars: 635 nm fluorescence, higher = more signal.
Torsin-1A-interacting protein 1 (Homo sapiens), sequence (Q5JTV8 whole entry, looked up): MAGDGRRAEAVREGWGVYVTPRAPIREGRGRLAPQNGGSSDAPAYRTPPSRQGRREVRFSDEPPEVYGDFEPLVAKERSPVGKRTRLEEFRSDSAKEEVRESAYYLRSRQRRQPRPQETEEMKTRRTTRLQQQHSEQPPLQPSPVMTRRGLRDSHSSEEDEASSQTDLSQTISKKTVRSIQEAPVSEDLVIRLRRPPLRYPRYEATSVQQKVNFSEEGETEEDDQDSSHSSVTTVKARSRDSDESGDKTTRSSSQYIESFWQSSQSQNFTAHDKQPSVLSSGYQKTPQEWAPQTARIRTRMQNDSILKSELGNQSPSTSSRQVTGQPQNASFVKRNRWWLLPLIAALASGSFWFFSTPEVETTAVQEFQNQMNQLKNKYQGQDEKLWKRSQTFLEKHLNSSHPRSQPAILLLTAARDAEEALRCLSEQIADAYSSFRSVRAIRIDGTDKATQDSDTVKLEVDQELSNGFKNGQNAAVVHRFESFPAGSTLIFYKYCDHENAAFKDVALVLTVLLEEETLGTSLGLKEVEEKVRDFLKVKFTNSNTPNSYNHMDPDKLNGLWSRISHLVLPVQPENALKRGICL
For experiment [10], the target named is Alpha-bungarotoxin (Bungarus multicinctus) (UniProt P60615). The experiment can be described thus: compounds binding labelled alpha-BTX control protein – biochemical, small-molecule microarray, Alexa647 label, 635/667 nm fluorescence, artefact control for SMM control protein annotation, profiling panel (AID 1117). Particulars: alpha-BTX-A647 binding fluorescence, higher = more signal.
Alpha-bungarotoxin (Bungarus multicinctus), sequence (P60615 whole entry, looked up): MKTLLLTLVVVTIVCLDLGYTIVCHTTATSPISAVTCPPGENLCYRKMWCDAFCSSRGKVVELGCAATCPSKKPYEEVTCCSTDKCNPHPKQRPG

The target of a further experiment is Albumin (Bos taurus) (UniProt P02769). As to the kind of experiment: compounds binding labelled BSA control protein – biochemical, small-molecule microarray, Alexa647 label, 635/667 nm fluorescence, artefact control for SMM control protein annotation, profiling panel (AID 1118).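 Further: score merges 667 nm emission intensity and signal-to-noise per printed compound spot.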 Particulars: BSA-A647 binding, fluorescence 635 nm, higher = more signal.
Albumin (Bos taurus), sequence (P02769 whole entry, looked up): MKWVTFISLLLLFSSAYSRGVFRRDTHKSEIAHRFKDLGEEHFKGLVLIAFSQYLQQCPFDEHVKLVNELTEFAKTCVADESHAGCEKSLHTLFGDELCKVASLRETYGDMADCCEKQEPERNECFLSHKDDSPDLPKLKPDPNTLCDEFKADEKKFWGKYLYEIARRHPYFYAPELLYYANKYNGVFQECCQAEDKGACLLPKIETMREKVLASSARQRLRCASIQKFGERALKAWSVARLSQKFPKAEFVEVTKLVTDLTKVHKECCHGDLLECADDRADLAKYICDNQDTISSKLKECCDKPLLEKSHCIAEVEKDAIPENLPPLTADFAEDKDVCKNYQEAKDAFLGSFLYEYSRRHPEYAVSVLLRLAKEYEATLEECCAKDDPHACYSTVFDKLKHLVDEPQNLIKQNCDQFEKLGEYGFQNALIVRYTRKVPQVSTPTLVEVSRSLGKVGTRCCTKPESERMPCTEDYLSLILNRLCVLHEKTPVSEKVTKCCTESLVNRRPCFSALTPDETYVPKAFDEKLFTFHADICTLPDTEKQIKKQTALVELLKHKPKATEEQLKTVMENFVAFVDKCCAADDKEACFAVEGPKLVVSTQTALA
Experiment [11] can be described thus: probe aXIP binding to arrayed compounds – biochemical, NeuroSMM set, 635/667 nm fluorescence, primary screen (AID 1119).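 Further: probe is the protein aXip251-270 applied at 1 µg/mL to compound-printed slides; binding of probe to printed compounds measured as 667 nm fluorescence plus signal to noise.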 Particulars: small-molecule microarray, higher = more signal, called active from +8 up or from −8 down.
Experiment [12] is described as follows: probe aNOTCH3 binding on compound microarray – biochemical, small-molecule microarray, 635/667 nm fluorescence, primary screen (AID 1120).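 Further: probe is a biotin-tagged antibody raised against NOTCH3 rather than NOTCH3 protein; score merges spot fluorescence near 667 nm with spot signal to noise.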 Particulars: higher = more signal.
Experiment [13] can be described thus: probe aNOTCH2 binding on compound microarray – biochemical, small-molecule microarray, 635/667 nm fluorescence, primary screen (AID 1121).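 Further: score merges feature fluorescence read at 667 nm with its signal to noise.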 The following applies: higher = more signal.
Experiment [14] concerns the target Carbonic anhydrase 2 (Homo sapiens) (UniProt P00918). As to the kind of experiment: compounds binding carbonic anhydrase 2 – biochemical, small-molecule microarray, Alexa647-labelled CAII, profiling panel (AID 1122). Particulars: CAII-A647 binding fluorescence, higher = more signal.
The nature of experiment [15]: COS7 lysate on small-molecule microarray, probe aHis, 635 nm (AID 1123).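 Further: z-score combines 667nm fluorescence intensity with signal-to-noise per printed compound spot.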 Particulars: COS7 cell lysate, fluorescence, higher = more signal.
Experiment [16] can be described thus: probe aLAP1 signal on lysate-treated microarray – cell lysate, small-molecule microarray, COS7 lysate, primary screen (AID 1124).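 Further: lysate comes from COS7 cells expressing LAP1 and is applied at 0.3 µg/mL; score merges spot fluorescence near 667 nm with signal-to-noise over triplicate slides.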 Particulars: probe aLAP1, fluorescence, higher = more signal.
The next experiment concerns Sam68 (KHDRBS1). The experiment can be described thus: compounds binding KHDRBS1 protein – biochemical, small-molecule microarray, 635 nm fluorescence, primary screen (AID 1125).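 Further: score merges 667 nm channel intensity with signal to noise over triplicate slides.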 Particulars: higher = more signal.
For experiment [17], the system named is Chordin-like protein 2 (CHRDL2). The experiment can be described thus: compounds binding chordin-like 2 – biochemical, small-molecule microarray, 635 nm fluorescence, primary screen (AID 1126).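 Further: printed compound slides probed with Chrdl2 protein at 4 µg/mL for 1 h at 4 C; score merges 667 nm emission intensity with signal to noise over three replicate slides.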 The following applies: fluorescence 635 nm, higher = more signal.
In experiment [18] the target is Concanavalin-A (Canavalia ensiformis) (UniProt P02866). As to the kind of experiment: compounds binding concanavalin A lectin – biochemical, small-molecule microarray, Alexa647 label, 635 nm, artefact control for SMM control protein annotation, primary screen (AID 1127).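 Further: z combines 667 nm emission intensity with signal-to-noise across three replicate slides.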 Particulars: ConA-A647 binding fluorescence, higher = more signal.
Concanavalin-A (Canavalia ensiformis), sequence (P02866 whole entry, looked up): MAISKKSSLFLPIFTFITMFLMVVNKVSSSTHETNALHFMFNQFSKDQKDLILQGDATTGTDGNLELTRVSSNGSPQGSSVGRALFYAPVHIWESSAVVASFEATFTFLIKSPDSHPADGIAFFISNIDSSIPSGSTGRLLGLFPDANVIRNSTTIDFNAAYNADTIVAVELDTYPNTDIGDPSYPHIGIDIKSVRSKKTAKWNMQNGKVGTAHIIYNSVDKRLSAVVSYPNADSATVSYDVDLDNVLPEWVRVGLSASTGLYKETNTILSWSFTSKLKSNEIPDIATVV

Active and inactive are the calls of the source.

In the case of `COc1ccc([Si](C)(C)[C@H]2[C@H](CCn3cc([C@H](O)c4ccccc4)nn3)O[C@@]3(C(=O)N(Cc4cccc(N5C(=O)c6cccc7cccc5c67)c4)c4ccccc43)[C@@H]2C)cc1`, the composite z-score in experiment [1] was -0.56; in experiment [3], -0.823; in [4] it was 0.419; in experiment [5], 1.13; in [6], -0.175; in experiment [7], -0.2. For the same molecule, the composite z-score was 0.206 in [8]; -0.0061 in [9]; -1.02 in experiment [10]; 0.145 with Albumin (Bos taurus); -0.185 in [12]; -0.159 in experiment [13]. Further, the composite z-score in experiment [14] is 0.339; in experiment [15], 0.501; in experiment [16], -0.0631; in the experiment with Sam68 (KHDRBS1), 0.258; in experiment [17], -1.54; in experiment [18] it was -0.24. Further, the z-score in experiment [2] was -2.67. In [11], the composite Z-score is 0.674 (inactive).

For the molecule `COCCCNC(=O)[C@]1(Cc2ccccc2CN=[N+]=[N-])N=C(c2ccc(OCCCO)cc2)O[C@@H]1c1ccccc1`, the composite z-score in experiment [1] was 1.4; in experiment [3], -0.369; in [4] it was 0.486; in experiment [5], 0.0518; in experiment [6], 0.0519; in experiment [7] it was -0.279. The composite z-score in experiment [8] was -0.225; in experiment [9], 1; in experiment [10], 0.543; with Albumin (Bos taurus), 0.867; in experiment [12], 0.289; in experiment [13] it was -0.0633. In addition, the composite z-score in experiment [14] is 0.548; in [15], 1.91; in experiment [16], 0.785; with Sam68 (KHDRBS1) it was 0.997; in experiment [17], -0.474; in experiment [18], 1. Moreover, the z-score in experiment [2] was -3.18. Further, in experiment [11], the composite Z-score is -0.337 (inactive).

Consider `CN1C(=O)C2C=CC(C(O)c3c(F)cccc3Cl)N(Nc3ccccc3)C2C1=O` (stereo not given), for which the composite z-score in experiment [1] was 1.19; in experiment [3], -0.445; in experiment [4], 1.45; in [5] it was 0.496; in [6], -0.0276; in experiment [7] it was 0.432. Moreover, the composite z-score in experiment [8] was determined as 0.707; in experiment [9], 0.0127; in [10], 0.904; in the experiment with Albumin (Bos taurus) it was 0.956; in experiment [12], 0.291; in experiment [13], 0.0177. The composite z-score in experiment [14] was 0.396; in experiment [15], 2.84; in experiment [16], 0.73; in the experiment with Sam68 (KHDRBS1), 0.895; in [17], 0.298; in experiment [18] it was 1.18. This molecule also registered a z-score in experiment [2] of -0.659. Besides, the composite Z-score in [11] was -0.263 (inactive).

With `O=C1c2ccccc2[C@@]2(Cc3ccccc3N(C3CC3)C2=O)[C@H](c2ccc(CO)cc2)N1C1CCCCC1`, the composite z-score in experiment [1] is 0.0731; in experiment [3], -0.825; in experiment [4], 0.0762; in experiment [5], 0.347; in experiment [6] it was -0.096; in experiment [7], 0.107. Moreover, the composite z-score is -0.0165 in [8]; -0.502 in experiment [9]; 0.233 in experiment [10]; 0.804 with Albumin (Bos taurus); -0.125 in experiment [12]; -0.0804 in experiment [13]. In addition, the composite z-score was 0.269 in [14]; 0.154 in [15]; 0.586 in experiment [16]; -0.728 with Sam68 (KHDRBS1); -0.431 in experiment [17]; -1.02 in experiment [18]. Besides, the z-score in experiment [2] came out at 0.056. The composite Z-score in [11] was -0.481 (inactive).

Consider `CC(C)CNC(=O)[C@@H]1c2ccccc2C(=O)N(Cc2cc(F)cc(C(F)(F)F)c2)[C@H]1c1ccc(CO)cc1`, for which the composite z-score in experiment [1] is -0.0365; in experiment [3], -0.0784; in experiment [4], 0.0981; in experiment [5], -0.025; in experiment [6], -0.0459; in experiment [7], 0.0639. In addition, the composite z-score is -0.579 in experiment [8]; 0.662 in experiment [9]; -0.694 in [10]; 0.382 with Albumin (Bos taurus); 0.0628 in experiment [12]; -0.0486 in experiment [13]. The composite z-score in experiment [14] is 0.411; in [15], 1.07; in experiment [16], 0.333; with Sam68 (KHDRBS1), 0.603; in experiment [17], -0.182; in experiment [18], 0.0535. For the same molecule, the z-score in experiment [2] was -0.604. Besides, the composite Z-score in experiment [11] was -0.161 (inactive).

(Values after PubChem BioAssay.)
